Laboratory results: PMC7862700, “An all-to-all approach to the identification of sequence-specific readers for epigenetic DNA modifications on cytosine”

How the values were obtained:
Test in all cases: DAPPL (digital affinity profiling via proximity ligation, sequencing); 10 mM Tris-HCl pH 7.5, 50 mM NaCl, 1 mM DTT, 4% glycerol, room temperature, 30 min; GST-TFs on glutathione beads, 16-mer random dsDNA library, 0.1% formaldehyde crosslink after washing; high values mean tight binding
Conditions in all cases: protein: recombinant; tags: N-terminal GST; dsDNA, one strand shown
ELK1 = biological target: T1, ELK1 (Homo sapiens, UniProt P19419 1-428)
T1 sequence: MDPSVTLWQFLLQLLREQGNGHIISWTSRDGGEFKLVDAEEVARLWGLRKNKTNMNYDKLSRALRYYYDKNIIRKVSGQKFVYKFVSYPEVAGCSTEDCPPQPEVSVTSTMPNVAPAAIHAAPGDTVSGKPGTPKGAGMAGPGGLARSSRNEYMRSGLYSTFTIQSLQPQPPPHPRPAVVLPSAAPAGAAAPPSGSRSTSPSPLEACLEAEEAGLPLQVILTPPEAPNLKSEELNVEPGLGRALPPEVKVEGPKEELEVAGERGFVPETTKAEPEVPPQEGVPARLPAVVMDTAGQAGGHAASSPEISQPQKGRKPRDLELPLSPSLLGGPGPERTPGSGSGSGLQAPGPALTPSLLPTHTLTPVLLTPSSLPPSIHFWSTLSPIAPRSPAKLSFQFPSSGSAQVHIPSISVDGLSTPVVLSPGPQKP
In short: (§1)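 In yeast, human transcription factors were expressed with a GST fusion, then pulled down on glutathione beads and given DNA barcodes. Pooled with a tag-only sample, they were exposed to 200 nmole of a 16-mer random double-stranded DNA library (Tris/NaCl/DTT/glycerol buffer, room temperature, 30 min), washed, crosslinked with 0.1% formaldehyde, proximity-ligated using BsaI/T4 ligase for 1 h at 37 °C, PCR-amplified and read on an Illumina NextSeq500. Each hexamer's frequency of reads for a factor, divided by the matching frequency for the tag-only sample, gives the binding signal.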

ELF1 = ELF1 (Homo sapiens, UniProt P32519 1-619)
Chain of ELF1 (P32519 whole entry): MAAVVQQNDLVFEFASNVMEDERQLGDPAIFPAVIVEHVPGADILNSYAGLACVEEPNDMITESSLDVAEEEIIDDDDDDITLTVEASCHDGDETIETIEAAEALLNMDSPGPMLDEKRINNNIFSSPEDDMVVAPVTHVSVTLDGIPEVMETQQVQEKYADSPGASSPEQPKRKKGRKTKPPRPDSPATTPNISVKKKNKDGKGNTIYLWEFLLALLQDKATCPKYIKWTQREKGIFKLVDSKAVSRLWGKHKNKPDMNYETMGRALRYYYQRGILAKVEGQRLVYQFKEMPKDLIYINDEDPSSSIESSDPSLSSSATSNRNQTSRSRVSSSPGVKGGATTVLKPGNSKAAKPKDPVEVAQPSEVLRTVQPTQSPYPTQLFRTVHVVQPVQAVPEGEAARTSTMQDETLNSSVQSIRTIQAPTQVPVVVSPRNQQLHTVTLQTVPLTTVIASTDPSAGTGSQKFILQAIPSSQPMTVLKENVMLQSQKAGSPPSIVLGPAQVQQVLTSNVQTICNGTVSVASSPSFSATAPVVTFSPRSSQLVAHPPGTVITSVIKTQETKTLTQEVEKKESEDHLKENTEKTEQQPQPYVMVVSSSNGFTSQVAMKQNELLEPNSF
In short: as §1

EHF = biological target: T2, EHF (Homo sapiens, UniProt Q9NZC4 1-300)
T2 sequence: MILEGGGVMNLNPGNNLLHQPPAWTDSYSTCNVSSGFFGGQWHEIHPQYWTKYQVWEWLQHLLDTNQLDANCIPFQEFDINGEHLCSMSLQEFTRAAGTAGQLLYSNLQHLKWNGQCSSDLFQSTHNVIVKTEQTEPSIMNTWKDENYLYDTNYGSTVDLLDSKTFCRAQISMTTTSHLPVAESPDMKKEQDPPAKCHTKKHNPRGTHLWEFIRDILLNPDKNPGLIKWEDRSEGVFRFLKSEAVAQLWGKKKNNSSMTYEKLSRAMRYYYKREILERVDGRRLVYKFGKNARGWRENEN
In short: as §1

SPI1 = SPI1 (Homo sapiens, UniProt P17947 1-270)
In short: as §1

ELK3 = biological target: T3, ELK3 (Homo sapiens, UniProt P41970 1-407)
T3 sequence: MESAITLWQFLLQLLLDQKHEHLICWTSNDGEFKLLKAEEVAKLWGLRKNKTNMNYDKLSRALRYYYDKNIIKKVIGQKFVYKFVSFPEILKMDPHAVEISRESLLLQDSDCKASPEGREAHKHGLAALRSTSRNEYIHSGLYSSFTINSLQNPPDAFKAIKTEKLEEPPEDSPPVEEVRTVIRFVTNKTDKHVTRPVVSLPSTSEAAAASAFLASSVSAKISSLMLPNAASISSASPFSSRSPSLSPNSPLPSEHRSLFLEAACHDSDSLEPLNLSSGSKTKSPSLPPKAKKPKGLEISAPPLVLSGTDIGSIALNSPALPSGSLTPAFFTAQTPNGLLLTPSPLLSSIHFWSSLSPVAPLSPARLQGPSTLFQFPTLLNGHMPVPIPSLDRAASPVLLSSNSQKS
In short: as §1

ELF4 = ELF4 (Homo sapiens, UniProt Q99607 1-663)
Chain of ELF4 (Q99607 whole entry): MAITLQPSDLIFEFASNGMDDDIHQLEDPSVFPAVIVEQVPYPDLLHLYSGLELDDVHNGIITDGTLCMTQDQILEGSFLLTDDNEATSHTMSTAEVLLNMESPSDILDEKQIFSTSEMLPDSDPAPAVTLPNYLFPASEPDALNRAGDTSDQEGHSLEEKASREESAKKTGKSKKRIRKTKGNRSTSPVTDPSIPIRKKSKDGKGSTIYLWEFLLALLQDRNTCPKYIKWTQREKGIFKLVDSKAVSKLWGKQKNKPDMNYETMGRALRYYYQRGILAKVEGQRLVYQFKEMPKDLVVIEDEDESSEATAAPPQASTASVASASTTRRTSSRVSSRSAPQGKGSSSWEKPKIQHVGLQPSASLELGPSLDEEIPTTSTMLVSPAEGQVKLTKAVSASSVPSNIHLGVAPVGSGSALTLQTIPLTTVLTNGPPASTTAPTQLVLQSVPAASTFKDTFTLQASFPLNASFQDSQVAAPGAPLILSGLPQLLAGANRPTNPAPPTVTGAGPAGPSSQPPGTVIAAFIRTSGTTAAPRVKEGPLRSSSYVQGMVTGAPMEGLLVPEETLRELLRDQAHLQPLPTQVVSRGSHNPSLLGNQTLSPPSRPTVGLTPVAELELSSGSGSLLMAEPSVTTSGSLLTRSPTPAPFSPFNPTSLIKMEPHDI
In short: as §1

ELK4 = biological target: T4, ELK4 (Homo sapiens, UniProt P28324-2 1-405)
T4 sequence: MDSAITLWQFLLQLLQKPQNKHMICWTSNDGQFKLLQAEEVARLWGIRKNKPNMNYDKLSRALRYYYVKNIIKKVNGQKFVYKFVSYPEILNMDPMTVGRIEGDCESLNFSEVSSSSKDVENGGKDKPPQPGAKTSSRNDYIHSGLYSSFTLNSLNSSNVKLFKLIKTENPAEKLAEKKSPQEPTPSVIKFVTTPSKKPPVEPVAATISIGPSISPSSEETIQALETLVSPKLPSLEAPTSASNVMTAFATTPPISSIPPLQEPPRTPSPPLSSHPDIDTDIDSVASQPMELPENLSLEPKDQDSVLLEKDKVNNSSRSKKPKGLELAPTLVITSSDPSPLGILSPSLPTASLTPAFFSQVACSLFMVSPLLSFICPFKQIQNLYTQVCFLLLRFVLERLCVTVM
In short: as §1

ETV2 = biological target: T5, ETV2 (Homo sapiens, UniProt O00321 1-342)
T5 sequence: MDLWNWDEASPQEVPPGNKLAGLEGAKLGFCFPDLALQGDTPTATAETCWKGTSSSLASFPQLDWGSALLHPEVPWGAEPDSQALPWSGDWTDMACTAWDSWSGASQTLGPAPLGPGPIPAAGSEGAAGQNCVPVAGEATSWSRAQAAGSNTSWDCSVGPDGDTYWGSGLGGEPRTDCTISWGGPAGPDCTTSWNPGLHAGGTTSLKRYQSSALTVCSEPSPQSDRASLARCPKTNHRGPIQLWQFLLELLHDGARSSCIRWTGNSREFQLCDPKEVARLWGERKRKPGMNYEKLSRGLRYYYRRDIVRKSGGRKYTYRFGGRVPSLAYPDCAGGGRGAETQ
In short: as §1

ELF3 = biological target: T6, ELF3 (Homo sapiens, UniProt P78545 1-371)
T6 sequence: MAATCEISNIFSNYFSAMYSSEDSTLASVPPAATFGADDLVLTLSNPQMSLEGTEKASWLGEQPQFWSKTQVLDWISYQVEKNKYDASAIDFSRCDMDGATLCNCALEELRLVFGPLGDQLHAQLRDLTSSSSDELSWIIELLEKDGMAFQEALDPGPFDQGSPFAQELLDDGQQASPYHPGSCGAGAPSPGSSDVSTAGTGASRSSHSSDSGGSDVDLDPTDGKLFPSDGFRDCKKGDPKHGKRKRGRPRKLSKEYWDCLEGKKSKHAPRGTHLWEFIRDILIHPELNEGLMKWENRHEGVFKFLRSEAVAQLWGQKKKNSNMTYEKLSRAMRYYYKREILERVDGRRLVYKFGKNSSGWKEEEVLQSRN
In short: as §1

CRX = CRX (Homo sapiens, UniProt O43186 1-299)
Chain of CRX (O43186 whole entry): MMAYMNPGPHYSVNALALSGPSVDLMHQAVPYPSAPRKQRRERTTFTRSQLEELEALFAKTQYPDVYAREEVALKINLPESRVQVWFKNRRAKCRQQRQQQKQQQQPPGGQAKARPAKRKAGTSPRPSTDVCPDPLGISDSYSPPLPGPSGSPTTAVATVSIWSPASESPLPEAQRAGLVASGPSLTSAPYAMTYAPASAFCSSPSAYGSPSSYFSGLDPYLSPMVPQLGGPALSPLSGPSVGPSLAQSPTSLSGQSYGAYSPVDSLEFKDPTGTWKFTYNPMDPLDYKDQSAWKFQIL
In short: as §1

ERF = biological target: T7, ERF (Homo sapiens, UniProt P50548 1-548)
T7 sequence: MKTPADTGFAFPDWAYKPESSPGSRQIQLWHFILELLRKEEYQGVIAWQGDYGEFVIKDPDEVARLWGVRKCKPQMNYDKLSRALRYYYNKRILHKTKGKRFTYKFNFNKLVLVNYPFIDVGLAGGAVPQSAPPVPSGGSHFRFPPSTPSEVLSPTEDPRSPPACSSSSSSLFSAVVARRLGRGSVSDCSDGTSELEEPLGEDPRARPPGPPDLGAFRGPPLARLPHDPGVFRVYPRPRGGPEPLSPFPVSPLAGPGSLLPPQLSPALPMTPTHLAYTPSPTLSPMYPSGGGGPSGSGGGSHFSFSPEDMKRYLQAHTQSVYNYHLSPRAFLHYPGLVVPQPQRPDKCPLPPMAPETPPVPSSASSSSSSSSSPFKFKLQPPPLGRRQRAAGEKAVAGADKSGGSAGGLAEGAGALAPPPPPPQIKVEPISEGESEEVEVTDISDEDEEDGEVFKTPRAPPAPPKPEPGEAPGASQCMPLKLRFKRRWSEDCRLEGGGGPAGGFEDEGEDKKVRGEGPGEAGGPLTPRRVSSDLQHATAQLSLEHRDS
In short: as §1

SPDEF = biological target: T8, SPDEF (Homo sapiens, UniProt O95238 1-335)
T8 sequence: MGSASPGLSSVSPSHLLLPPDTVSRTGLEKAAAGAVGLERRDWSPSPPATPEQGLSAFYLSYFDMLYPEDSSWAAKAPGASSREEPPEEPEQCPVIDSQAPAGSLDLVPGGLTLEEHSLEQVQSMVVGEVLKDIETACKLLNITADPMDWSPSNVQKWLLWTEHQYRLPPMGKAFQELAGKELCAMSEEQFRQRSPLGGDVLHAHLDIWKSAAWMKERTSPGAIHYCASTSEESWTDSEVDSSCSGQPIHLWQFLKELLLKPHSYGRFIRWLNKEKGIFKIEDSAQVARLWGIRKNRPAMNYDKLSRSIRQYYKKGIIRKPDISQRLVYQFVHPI
In short: as §1

ETV7 = biological target: T9, ETV7 (Homo sapiens, UniProt Q9Y603 1-341)
T9 sequence: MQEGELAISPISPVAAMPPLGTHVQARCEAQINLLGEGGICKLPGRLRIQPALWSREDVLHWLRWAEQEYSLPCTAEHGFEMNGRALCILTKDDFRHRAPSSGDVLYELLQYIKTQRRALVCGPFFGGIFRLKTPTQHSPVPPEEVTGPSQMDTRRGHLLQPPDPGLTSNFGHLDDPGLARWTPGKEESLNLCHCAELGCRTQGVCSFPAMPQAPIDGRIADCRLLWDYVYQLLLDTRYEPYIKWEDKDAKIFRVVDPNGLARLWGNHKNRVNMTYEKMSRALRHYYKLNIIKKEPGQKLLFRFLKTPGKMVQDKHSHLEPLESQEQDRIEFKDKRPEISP
In short: as §1

ETV3 = biological target: T10, ETV3 (Homo sapiens, UniProt P41162-2 1-143)
T10 sequence: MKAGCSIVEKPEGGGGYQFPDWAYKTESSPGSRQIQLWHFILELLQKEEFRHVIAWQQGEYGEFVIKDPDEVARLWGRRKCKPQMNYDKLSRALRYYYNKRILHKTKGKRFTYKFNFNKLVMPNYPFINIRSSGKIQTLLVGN
In short: as §1

GABPA = biological target: T11, GABPA (Homo sapiens, UniProt Q06546 1-454)
T11 sequence: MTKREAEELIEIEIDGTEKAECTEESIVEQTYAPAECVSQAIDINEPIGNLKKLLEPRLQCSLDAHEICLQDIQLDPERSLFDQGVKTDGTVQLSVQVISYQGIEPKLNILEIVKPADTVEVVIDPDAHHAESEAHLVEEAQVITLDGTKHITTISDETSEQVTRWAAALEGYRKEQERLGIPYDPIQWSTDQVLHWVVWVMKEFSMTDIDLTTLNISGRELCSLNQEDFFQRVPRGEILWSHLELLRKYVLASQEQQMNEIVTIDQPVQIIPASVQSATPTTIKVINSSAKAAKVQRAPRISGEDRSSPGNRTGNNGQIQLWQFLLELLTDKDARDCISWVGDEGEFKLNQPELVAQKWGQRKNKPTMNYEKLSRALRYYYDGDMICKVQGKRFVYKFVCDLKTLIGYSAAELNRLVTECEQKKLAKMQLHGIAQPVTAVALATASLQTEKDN
In short: as §1

ETV3L = biological target: T12, ETV3L (Homo sapiens, UniProt Q6ZN32 1-361)
T12 sequence: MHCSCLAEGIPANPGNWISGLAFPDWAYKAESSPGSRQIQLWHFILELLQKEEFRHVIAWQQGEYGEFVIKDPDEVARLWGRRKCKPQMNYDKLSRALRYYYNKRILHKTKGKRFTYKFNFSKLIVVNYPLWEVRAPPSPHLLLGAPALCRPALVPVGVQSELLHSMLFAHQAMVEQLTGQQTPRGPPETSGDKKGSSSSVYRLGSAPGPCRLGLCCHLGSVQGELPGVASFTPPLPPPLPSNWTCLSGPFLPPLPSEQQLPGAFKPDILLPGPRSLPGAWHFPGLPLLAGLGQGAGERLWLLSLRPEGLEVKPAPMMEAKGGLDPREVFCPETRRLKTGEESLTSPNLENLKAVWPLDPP
In short: as §1

ETS2 = biological target: T13, ETS2 (Homo sapiens, UniProt P15036 1-469)
T13 sequence: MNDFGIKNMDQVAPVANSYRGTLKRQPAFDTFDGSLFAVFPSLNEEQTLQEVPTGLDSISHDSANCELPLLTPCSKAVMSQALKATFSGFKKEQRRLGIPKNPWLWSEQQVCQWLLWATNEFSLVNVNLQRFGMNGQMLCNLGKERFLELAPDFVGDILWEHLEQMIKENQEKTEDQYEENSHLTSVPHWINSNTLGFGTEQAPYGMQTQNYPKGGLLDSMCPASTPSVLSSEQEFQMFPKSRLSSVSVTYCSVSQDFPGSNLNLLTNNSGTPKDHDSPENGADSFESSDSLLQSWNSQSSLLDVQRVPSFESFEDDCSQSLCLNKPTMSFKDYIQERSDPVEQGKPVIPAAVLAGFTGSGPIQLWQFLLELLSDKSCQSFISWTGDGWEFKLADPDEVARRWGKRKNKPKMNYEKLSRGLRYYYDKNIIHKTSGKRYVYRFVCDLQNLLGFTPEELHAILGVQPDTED
In short: as §1

Row | Sequence | binding signal (ELK1) | binding signal (ELF1) | binding signal (EHF) | binding signal (SPI1) | binding signal (ELK3) | binding signal (ELF4) | binding signal (ELK4) | binding signal (ETV2) | binding signal (ELF3) | binding signal (CRX) | binding signal (ERF) | binding signal (SPDEF) | binding signal (ETV7) | binding signal (ETV3) | binding signal (GABPA) | binding signal (ETV3L) | binding signal (ETS2)
1 | TAACGT | 1.02 fold enrichment (6-mer frequency, TF over GST control) | 1.01 fold enrichment (6-mer frequency, TF over GST control) | 1.02 fold enrichment (6-mer frequency, TF over GST control) | 1.03 fold enrichment (6-mer frequency, TF over GST control) | 1.08 fold enrichment (6-mer frequency, TF over GST control) | 1.01 fold enrichment (6-mer frequency, TF over GST control) | 1.06 fold enrichment (6-mer frequency, TF over GST control) | 1.02 fold enrichment (6-mer frequency, TF over GST control) | 1.06 fold enrichment (6-mer frequency, TF over GST control) | 1.16 fold enrichment (6-mer frequency, TF over GST control) | 1.07 fold enrichment (6-mer frequency, TF over GST control) | 1.05 fold enrichment (6-mer frequency, TF over GST control) | 1.01 fold enrichment (6-mer frequency, TF over GST control) | 1.04 fold enrichment (6-mer frequency, TF over GST control) | – | – | –
2 | TCATTG | 1.01 fold enrichment (6-mer frequency, TF over GST control) | 1.03 fold enrichment (6-mer frequency, TF over GST control) | 1.03 fold enrichment (6-mer frequency, TF over GST control) | – | – | – | 1.07 fold enrichment (6-mer frequency, TF over GST control) | – | – | – | 1.04 fold enrichment (6-mer frequency, TF over GST control) | – | – | – | 1 fold enrichment (6-mer frequency, TF over GST control) | 1.04 fold enrichment (6-mer frequency, TF over GST control) | 1 fold enrichment (6-mer frequency, TF over GST control)
